# In the OligoGym collection:
# Molecular target: ARF4
# Test: pooled miR-30 sensor sort-seq; sequence = guide strand
# Details: shRNA
# Also: reference of the scale not given here.
row,Sequence,sensor-assay potency score (higher = more potent)
1,TAGCATTTGGCAAATCCTGTTT,-0.434
2,TTTTCTGCAGCTCATCTGCTAC,-0.921
3,TTTATCTGTCATTTCACTGATG,-0.303
4,TACAGAATGGTTGTCTTGCCAG,-0.56
5,TATCTTGACCACCAACATCCCA,-1.07

# Molecular target: ARHGAP18
# Test: as above
# Details: shRNA
row,Sequence,sensor-assay potency score (higher = more potent)
1,TTTCTTTTGATTCTCTCTGTTG,-0.646
2,TTCTCCATAACTTTGATGGTGG,-0.384
3,TTTGACAACAACCACCTCTTGA,0.34
4,TTCTCCTTTCTTGAGAGTCTGG,-0.587
5,TTGGTTTACAATAAACTTGGGA,0.294
6,TAAAAACACAATGCTTTCCTGT,0.106
7,TTGCACTCGAATCACTCCCTGA,-0.442
8,TTTGCTTCTAGTTCTTGGCAAA,-1.24
9,TTCTATCCAATAGTCTTCCATA,-1.16
10,TTATTTACACTCTTGACTCAGC,-0.0105
11,TTTATTTACACTCTTGACTCAG,0.18
12,ATTTGTACTCTTATCTTGCTTT,0.153

# Molecular target: ARHGAP21
# Test: as above
# Details: shRNA
row,Sequence,sensor-assay potency score (higher = more potent)
1,TTTAGTATCATTGTGACACTGT,0.875
2,TTATTTTTTGAGACCTCGCAGG,-0.693
3,TATCTGACTTGAATCTAGCTGA,0.41
4,TTTCATTGCAAACACACACTGC,-0.187
5,TTCTATTGGATAACAAATCTAC,-0.588
6,TTGTTGAGTCACTAGTAGCTGA,-0.152
7,TAGACTTCCACTATCTGACTTG,0.173
8,TAAATCTGAAGTACCAGCGTTT,0.202
9,TTAAACTATCTAATCTTTCTTG,0.206
10,TAAACTGCGACACAGATCCCAC,-0.61
11,TTGTATATCAATATCAGCCATT,-0.872
12,TAAACTATCTAATCTTTCTTGT,0.258

# Molecular target: ARHGAP30
# Test: as above
# Details: shRNA
row,Sequence,sensor-assay potency score (higher = more potent)
1,TTAATCTGGATTTAAAAGGGAC,-0.482
2,TGCACAGCTCTTTAGCACCTGG,-0.978
3,TAGGTCATCATAGGCACTCAGG,-1.26
4,TCTTGCTACACATTGCACTGGG,0.852
5,AAGAGGATCGAGAAGCTCGGGA,-0.319
6,TAGAGTTGGGCACTACAGCTGC,-0.34
7,TTGACCTTCACTAGAGTGGGAC,-0.00464
8,TTTGGCACAGTCAACCTCCAGG,-0.36
9,TGAATCTTGCTACACATTGCAC,-1.12
10,TTGTTGGATTTATCCTCCCTGT,-0.894
11,TTGTGTCGGAGACAAGTTCAGG,-1.32
